Experimental data reported in PubChem BioAssay AID1159580 (chemical genetic matrix, 2015).
Screen size: about 5,500 compounds; about 2,000 (36%) were called active. Roughly 18% stayed inconclusive and do not appear here. Cut-off read from the data, not from the text of the source: active = normalized growth mostly below about 0.91 (no sharp cut-off); inconclusive = no clear call, values can overlap the other calls; inactive = mostly above about 0.92. Some of the results follow.

Assay: chemical genetic growth profiling, strain panel (AID 1159580);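 note: tested at 20 µM; growth read once vehicle control cultures reached saturation at 30 °C; 1 = growth at the plate median or of vehicle wells; lower values mean less growth of the strain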
Conditions: growth OD

Measured: normalized growth

COC(=O)C(C)c1ccc(C(=O)c2cccs2)cc1 (configuration not stated)
active: S. cerevisiae deletion strains, locus YNL307C, strain MCK1, stronger effect = lower value 0.819 | S. cerevisiae deletion strains, locus YOR184W, strain ser1, stronger effect = lower value 0.747
inactive: S. cerevisiae deletion strains, locus YJR075W, strain HOC1, stronger effect = lower value 1.07 | S. cerevisiae deletion strains, locus YKL009W, strain mrt4, stronger effect = lower value 0.905 | S. cerevisiae deletion strains, locus YKL068W, stronger effect = lower value 0.967 | S. cerevisiae deletion strains, locus YKL085W, strain MDH1 (second series), stronger effect = lower value 0.941 | S. cerevisiae deletion strains, locus YKL085W, strain MDH1, stronger effect = lower value 0.941 | S. cerevisiae deletion strains, locus YKL160W, strain elf1, stronger effect = lower value 1 | S. cerevisiae deletion strains, locus YKL190W, strain CNB1, stronger effect = lower value 0.997 | S. cerevisiae deletion strains, locus YKR001C, strain vps1, stronger effect = lower value 0.936 | S. cerevisiae deletion strains, locus YKR026C, strain gcn3, stronger effect = lower value 1 | S. cerevisiae deletion strains, locus YKR091W, strain srl3, stronger effect = lower value 1.01 | S. cerevisiae deletion strains, locus YLL001W, strain dnm1, stronger effect = lower value 1.01 | S. cerevisiae deletion strains, locus YLL026W, stronger effect = lower value 1.01 | S. cerevisiae deletion strains, locus YLL041C, strain sdh2, stronger effect = lower value 1.01 | S. cerevisiae deletion strains, locus YLR027C, strain aat2, stronger effect = lower value 1.01 | S. cerevisiae deletion strains, locus YLR039C, strain RIC1, stronger effect = lower value 0.862 | S. cerevisiae deletion strains, locus YLR058C, strain SHM2, stronger effect = lower value 0.989 | S. cerevisiae deletion strains, locus YLR102C, strain apc9, stronger effect = lower value 0.966 | S. cerevisiae deletion strains, locus YLR113W, strain HOG1, stronger effect = lower value 0.943 | S. cerevisiae deletion strains, locus YLR221C, strain rsa3, stronger effect = lower value 0.978 | S. cerevisiae deletion strains, locus YLR258W, strain gsy2, stronger effect = lower value 1.02 | S. cerevisiae deletion strains, locus YLR262C, strain YPT6 (second series), stronger effect = lower value 0.998 | S. cerevisiae deletion strains, locus YLR262C, strain YPT6, stronger effect = lower value 0.842 | S. cerevisiae deletion strains, locus YLR268W, strain sec22, stronger effect = lower value 0.956 | S. cerevisiae deletion strains, locus YLR320W, strain mms22, stronger effect = lower value 1.01 | S. cerevisiae deletion strains, locus YLR330W, strain CHS5, stronger effect = lower value 0.979 | S. cerevisiae deletion strains, locus YLR342W, strain FKS1 (second series), stronger effect = lower value 0.881 | S. cerevisiae deletion strains, locus YLR342W, strain FKS1, stronger effect = lower value 1.02 | S. cerevisiae deletion strains, locus YLR357W, strain rsc2, stronger effect = lower value 1.02 | S. cerevisiae deletion strains, locus YLR370C, strain arc18, stronger effect = lower value 1.01 | S. cerevisiae deletion strains, locus YLR371W, strain rom2, stronger effect = lower value 0.958 | S. cerevisiae deletion strains, locus YLR384C, strain iki3, stronger effect = lower value 1.01 | S. cerevisiae deletion strains, locus YLR418C, strain cdc73, stronger effect = lower value 1.06 | S. cerevisiae deletion strains, locus YML016C, strain PPZ1, stronger effect = lower value 0.993 | S. cerevisiae deletion strains, locus YML032C, strain rad52, stronger effect = lower value 0.934 | S. cerevisiae deletion strains, locus YML120C, strain ndi1, stronger effect = lower value 1.01 | S. cerevisiae deletion strains, locus YML124C, strain tub3, stronger effect = lower value 0.958 | S. cerevisiae deletion strains, locus YMR058W, strain fet3, stronger effect = lower value 1.01 | S. cerevisiae deletion strains, locus YMR078C, strain ctf18, stronger effect = lower value 0.934 | S. cerevisiae deletion strains, locus YMR125W, strain sto1, stronger effect = lower value 1.02 | S. cerevisiae deletion strains, locus YMR129W, stronger effect = lower value 1.01 | S. cerevisiae deletion strains, locus YMR205C, strain PFK2, stronger effect = lower value 1.01 | S. cerevisiae deletion strains, locus YMR223W, strain ubp8, stronger effect = lower value 0.913 | S. cerevisiae deletion strains, locus YMR231W, strain pep5, stronger effect = lower value 0.996 | S. cerevisiae deletion strains, locus YMR263W, strain SAP30, stronger effect = lower value 1.01 | S. cerevisiae deletion strains, locus YMR307W, strain GAS1, stronger effect = lower value 0.973 | S. cerevisiae deletion strains, locus YNL067W, strain RPL9B, stronger effect = lower value 0.988 | S. cerevisiae deletion strains, locus YNL071W, strain lat1, stronger effect = lower value 1.01 | S. cerevisiae deletion strains, locus YNL128W, strain TEP1, stronger effect = lower value 1.03 | S. cerevisiae deletion strains, locus YNL153C, strain GIM3, stronger effect = lower value 1.02 | S. cerevisiae deletion strains, locus YNL183C, strain NPR1, stronger effect = lower value 0.912 | S. cerevisiae deletion strains, locus YNL209W, strain ssb2, stronger effect = lower value 1.01 | S. cerevisiae deletion strains, locus YNL233W, strain BNI4, stronger effect = lower value 1.01 | S. cerevisiae deletion strains, locus YNL248C, strain rpa49, stronger effect = lower value 1 | S. cerevisiae deletion strains, locus YNL250W, strain rad50, stronger effect = lower value 0.976 | S. cerevisiae deletion strains, locus YNL271C, strain bni1, stronger effect = lower value 0.939 | S. cerevisiae deletion strains, locus YNL298W, strain CLA4, stronger effect = lower value 0.932 | S. cerevisiae deletion strains, locus YNL322C, strain KRE1 (second series), stronger effect = lower value 1.01 | S. cerevisiae deletion strains, locus YNL322C, strain KRE1, stronger effect = lower value 0.991 | S. cerevisiae deletion strains, locus YNR049C, strain mso1, stronger effect = lower value 1.02 | S. cerevisiae deletion strains, locus YNR052C, strain pop2, stronger effect = lower value 0.945 | S. cerevisiae deletion strains, locus YOL006C, strain TOP1, stronger effect = lower value 0.921 | S. cerevisiae deletion strains, locus YOL012C, strain htz1 2.2 | S. cerevisiae deletion strains, locus YOL147C, strain pex11, stronger effect = lower value 0.97 | S. cerevisiae deletion strains, locus YOR001W, strain rrp6, stronger effect = lower value 0.983 | S. cerevisiae deletion strains, locus YOR061W, strain CKA2, stronger effect = lower value 0.985 | S. cerevisiae deletion strains, locus YOR069W, strain VPS5, stronger effect = lower value 0.986 | S. cerevisiae deletion strains, locus YOR070C, strain gyp1, stronger effect = lower value 1.01 | S. cerevisiae deletion strains, locus YOR080W, strain dia2, stronger effect = lower value 1.02 | S. cerevisiae deletion strains, locus YOR083W, strain WHI5, stronger effect = lower value 1 | S. cerevisiae deletion strains, locus YOR106W, strain vam3, stronger effect = lower value 0.995 | S. cerevisiae deletion strains, locus YOR136W, strain idh2, stronger effect = lower value 0.959 | S. cerevisiae deletion strains, locus YOR144C, strain elg1, stronger effect = lower value 0.96 | S. cerevisiae deletion strains, locus YOR231W, strain MKK1, stronger effect = lower value 0.954 | S. cerevisiae deletion strains, locus YOR265W, strain rbl2, stronger effect = lower value 1 | S. cerevisiae deletion strains, locus YOR270C, strain vph1, stronger effect = lower value 0.969 | S. cerevisiae deletion strains, locus YOR290C, strain snf2, stronger effect = lower value 1 | S. cerevisiae deletion strains, locus YOR316C, strain cot1, stronger effect = lower value 0.97 | S. cerevisiae deletion strains, locus YPL051W, strain arl3, stronger effect = lower value 1 | S. cerevisiae deletion strains, locus YPL055C, strain LGE1, stronger effect = lower value 1.04 | S. cerevisiae deletion strains, locus YPL078C, strain atp4, stronger effect = lower value 1.01 | S. cerevisiae deletion strains, locus YPL106C, strain sse1, stronger effect = lower value 1.01 | S. cerevisiae deletion strains, locus YPL240C, strain hsp82, stronger effect = lower value 1.02 | S. cerevisiae deletion strains, locus YPL241C, strain CIN2, stronger effect = lower value 0.995 | S. cerevisiae deletion strains, locus YPL256C, strain CLN2, stronger effect = lower value 0.962 | S. cerevisiae deletion strains, locus YPR119W, strain clb2, stronger effect = lower value 0.971 | S. cerevisiae deletion strains, locus YPR141C, strain kar3, stronger effect = lower value 0.968 | S. cerevisiae deletion strains, locus YPR163C, strain tif3, stronger effect = lower value 0.95 | S. cerevisiae deletion strains, locus YPR167C, strain met16, stronger effect = lower value 0.967 | S. cerevisiae deletion strains, strain wtn01, stronger effect = lower value 0.982 | S. cerevisiae strains, strain wild type, stronger effect = lower value 0.983
